Assay results: the supplement of paper PMC10849652
Targets with a hit are over-represented here; the source holds about 8,800 in all. About 0.5% of all pairs of compound and target were hits. A number with no mark means an inactive call.

Tests used:
Test in all cases: log2 fold change, soluble protein after heating vs DMSO (PISA); higher = thermal stabilisation; K562 lysate, 10 uM; active = over 0.2 and 3.5 SD of the protein, either way, in both replicates (recomputed)
[1] = compound: C1=CC=C(C=C1)[C@H](COC2=CC3=C(C=C2)NC(=O)N3)NC(=O)C4=CC=CN(C4=O)CC5=CC(=C(C=C5)F)F
How it was run: (§1)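 Dounce homogenisation of K562 pellets in PBS pH 7.4 with 1 mM MgCl2 produced a crude extract, used at 1 mg/mL protein. Exposure to 10 μM compound lasted 30 min, and aliquots were then heated for 3 min across 48°C-58°C, pooled and brought to 0.5% NP-40 at 4°C. The supernatant after 21,000xg for 90 min was quantified by TMTpro 16plex LC-MS/MS with channel sums equalised. Duplicate values are given as log-two fold change in thermal stability relative to solvent controls.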

[2] = compound: CC1=C(SC2=C1C(=N[C@H](C3=NN=C(N32)C)CC(=O)N)C4=CC=C(C=C4)Cl)C
How it was run: as §1

[3] = compound: CC1=C2C(=CC=C1)N=C(N(C2=O)C3=CC=CC=C3C)CN4C=NC5=C(N=CN=C54)N
How it was run: as §1

[4] = compound: Cc1sc2c(c1C)C(c1ccc(Cl)cc1)=N[C@@H](CC(=O)OC(C)(C)C)c1nnc(C)n1-2
How it was run: as §1

[5] = compound: c1ccc([C@@H]2C[C@H]2NC2CCNCC2)cc1
How it was run: as §1

UniProt P19525, sequence (P19525 whole entry, looked up): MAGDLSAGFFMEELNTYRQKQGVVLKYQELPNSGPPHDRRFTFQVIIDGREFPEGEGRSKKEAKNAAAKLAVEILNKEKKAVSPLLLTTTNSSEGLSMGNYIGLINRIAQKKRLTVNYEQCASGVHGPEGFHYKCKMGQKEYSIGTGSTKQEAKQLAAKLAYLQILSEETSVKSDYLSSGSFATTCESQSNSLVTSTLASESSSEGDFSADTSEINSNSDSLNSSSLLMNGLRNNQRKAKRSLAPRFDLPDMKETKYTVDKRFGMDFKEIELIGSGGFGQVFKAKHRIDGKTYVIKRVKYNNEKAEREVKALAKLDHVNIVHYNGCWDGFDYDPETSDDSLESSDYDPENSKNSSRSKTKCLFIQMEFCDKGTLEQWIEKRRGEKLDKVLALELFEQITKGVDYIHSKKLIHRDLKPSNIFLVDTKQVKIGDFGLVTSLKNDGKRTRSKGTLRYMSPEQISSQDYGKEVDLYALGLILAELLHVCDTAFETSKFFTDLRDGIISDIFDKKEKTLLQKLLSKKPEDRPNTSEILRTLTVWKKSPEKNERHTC
UniProt Q9NRW4, sequence (Q9NRW4 whole entry, looked up): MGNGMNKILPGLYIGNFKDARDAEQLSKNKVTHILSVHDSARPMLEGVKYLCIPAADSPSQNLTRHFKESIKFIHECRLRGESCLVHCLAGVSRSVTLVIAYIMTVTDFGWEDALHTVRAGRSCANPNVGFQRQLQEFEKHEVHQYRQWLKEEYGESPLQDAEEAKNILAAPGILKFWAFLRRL
UniProt P35916, sequence (P35916 whole entry, looked up): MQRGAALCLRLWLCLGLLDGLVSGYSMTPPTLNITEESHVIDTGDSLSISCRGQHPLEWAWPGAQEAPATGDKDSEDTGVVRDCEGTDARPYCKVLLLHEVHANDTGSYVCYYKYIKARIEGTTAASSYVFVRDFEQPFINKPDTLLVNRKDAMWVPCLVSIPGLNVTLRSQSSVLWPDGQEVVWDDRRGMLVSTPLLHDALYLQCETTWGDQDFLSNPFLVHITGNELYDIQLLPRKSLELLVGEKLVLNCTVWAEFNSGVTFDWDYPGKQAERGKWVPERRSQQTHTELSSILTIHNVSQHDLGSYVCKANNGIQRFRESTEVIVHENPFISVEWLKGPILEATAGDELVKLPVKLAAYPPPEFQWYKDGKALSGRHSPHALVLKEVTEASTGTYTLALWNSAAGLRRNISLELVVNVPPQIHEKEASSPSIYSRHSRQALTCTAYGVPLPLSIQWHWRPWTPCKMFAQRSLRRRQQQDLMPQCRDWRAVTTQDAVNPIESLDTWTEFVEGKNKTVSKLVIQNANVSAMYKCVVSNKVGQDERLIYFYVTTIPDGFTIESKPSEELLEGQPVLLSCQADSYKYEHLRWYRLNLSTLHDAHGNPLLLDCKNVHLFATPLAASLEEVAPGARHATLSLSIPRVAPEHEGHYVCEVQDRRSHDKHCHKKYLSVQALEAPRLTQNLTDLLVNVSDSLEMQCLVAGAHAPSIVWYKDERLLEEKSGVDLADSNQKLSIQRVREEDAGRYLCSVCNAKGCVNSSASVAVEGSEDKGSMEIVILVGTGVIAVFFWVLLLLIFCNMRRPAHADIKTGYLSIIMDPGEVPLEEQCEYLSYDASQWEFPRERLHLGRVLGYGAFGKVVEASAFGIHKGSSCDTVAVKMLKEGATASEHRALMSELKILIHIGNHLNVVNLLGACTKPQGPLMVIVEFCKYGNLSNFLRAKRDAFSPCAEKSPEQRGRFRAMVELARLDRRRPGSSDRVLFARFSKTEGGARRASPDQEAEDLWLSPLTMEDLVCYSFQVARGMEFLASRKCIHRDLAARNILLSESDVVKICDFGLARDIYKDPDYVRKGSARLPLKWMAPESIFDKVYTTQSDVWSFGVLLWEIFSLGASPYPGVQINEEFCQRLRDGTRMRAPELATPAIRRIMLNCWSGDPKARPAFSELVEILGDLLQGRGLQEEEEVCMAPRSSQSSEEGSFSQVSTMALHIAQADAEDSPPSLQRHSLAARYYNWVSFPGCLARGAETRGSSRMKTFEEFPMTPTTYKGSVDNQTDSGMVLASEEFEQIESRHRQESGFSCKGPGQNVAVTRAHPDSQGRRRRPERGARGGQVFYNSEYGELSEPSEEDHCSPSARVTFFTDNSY
UniProt Q9NX74, sequence (Q9NX74 whole entry, looked up): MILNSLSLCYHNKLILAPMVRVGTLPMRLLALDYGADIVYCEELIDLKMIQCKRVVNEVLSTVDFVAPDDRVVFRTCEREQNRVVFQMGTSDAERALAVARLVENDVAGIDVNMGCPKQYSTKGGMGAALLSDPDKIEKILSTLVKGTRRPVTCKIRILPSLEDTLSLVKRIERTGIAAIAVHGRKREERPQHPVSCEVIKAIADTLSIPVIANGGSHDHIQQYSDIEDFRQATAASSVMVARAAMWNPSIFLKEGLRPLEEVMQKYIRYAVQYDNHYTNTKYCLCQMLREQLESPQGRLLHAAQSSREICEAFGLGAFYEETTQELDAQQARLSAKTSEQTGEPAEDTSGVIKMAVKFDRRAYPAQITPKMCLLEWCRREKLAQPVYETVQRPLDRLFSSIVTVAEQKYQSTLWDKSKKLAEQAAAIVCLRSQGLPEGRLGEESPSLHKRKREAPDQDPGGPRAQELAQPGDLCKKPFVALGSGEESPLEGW
UniProt Q9NVI1, sequence (Q9NVI1 whole entry, looked up): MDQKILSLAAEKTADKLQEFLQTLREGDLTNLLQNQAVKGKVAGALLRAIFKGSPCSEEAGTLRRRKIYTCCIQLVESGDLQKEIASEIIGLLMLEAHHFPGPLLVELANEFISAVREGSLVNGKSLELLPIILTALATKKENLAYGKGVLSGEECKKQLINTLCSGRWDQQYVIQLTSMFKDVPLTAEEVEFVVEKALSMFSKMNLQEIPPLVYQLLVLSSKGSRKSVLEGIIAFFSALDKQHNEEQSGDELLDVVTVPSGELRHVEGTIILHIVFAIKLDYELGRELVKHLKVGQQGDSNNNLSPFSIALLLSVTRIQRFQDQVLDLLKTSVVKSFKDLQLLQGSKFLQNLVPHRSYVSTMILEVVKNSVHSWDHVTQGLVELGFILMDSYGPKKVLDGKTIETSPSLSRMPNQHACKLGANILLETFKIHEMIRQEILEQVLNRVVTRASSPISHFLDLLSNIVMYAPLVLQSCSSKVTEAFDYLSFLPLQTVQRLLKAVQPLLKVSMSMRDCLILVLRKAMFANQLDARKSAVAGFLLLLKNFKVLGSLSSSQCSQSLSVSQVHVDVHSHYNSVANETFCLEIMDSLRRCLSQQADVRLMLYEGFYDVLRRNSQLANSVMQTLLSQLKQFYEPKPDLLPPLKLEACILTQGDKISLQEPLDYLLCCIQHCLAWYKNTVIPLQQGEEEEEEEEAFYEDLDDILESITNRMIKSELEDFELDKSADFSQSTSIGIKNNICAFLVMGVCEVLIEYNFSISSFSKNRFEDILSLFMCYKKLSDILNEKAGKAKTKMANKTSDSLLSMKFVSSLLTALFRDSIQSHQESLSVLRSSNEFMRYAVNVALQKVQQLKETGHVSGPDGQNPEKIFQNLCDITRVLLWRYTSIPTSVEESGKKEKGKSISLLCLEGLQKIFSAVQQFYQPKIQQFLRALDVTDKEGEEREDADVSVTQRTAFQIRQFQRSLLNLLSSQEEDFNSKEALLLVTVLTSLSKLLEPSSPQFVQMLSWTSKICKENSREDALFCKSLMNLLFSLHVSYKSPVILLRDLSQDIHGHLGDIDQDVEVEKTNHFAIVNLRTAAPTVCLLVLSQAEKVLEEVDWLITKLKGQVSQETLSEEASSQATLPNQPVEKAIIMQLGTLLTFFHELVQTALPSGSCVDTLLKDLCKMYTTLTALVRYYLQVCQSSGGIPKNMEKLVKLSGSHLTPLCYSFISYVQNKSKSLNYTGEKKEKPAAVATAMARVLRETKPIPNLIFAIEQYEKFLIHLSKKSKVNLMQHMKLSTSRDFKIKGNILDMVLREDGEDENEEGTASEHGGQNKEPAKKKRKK
UniProt Q96F86, sequence (Q96F86 whole entry, looked up): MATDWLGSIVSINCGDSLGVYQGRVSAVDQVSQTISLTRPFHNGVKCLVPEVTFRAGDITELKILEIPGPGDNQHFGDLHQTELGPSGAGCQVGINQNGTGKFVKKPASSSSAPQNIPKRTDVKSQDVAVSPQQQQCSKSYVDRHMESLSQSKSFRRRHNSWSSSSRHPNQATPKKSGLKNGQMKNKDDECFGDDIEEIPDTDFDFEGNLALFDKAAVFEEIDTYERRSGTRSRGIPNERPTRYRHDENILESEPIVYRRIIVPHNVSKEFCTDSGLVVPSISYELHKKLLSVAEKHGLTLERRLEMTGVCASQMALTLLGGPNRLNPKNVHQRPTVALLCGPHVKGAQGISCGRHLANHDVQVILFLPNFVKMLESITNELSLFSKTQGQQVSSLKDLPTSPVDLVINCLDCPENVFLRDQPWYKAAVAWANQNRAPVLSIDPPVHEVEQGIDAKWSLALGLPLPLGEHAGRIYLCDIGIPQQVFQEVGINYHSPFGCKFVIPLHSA
UniProt Q96G46, sequence (Q96G46 whole entry, looked up): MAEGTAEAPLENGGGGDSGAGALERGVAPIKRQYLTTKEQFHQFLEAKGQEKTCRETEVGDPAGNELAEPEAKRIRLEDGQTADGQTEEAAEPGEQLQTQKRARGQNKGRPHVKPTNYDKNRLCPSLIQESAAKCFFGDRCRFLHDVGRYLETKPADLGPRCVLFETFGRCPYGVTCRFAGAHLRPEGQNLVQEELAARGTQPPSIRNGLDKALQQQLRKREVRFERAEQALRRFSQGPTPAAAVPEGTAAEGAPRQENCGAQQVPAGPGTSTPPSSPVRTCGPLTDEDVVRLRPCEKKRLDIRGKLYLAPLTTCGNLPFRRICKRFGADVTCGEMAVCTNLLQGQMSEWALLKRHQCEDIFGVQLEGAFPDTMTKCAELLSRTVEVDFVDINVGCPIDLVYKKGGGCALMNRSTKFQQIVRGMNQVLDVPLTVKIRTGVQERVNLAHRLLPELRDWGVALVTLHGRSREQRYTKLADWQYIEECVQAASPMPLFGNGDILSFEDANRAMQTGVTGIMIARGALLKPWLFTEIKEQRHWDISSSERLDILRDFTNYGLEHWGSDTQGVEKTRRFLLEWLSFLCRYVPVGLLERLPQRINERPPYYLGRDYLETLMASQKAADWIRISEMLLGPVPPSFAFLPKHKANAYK

Target | log2 fold change [1] | log2 fold change [2] | log2 fold change [3] | log2 fold change [4] | log2 fold change [5]
GABPB1 (UniProt Q06547) | 0.044 | -0.013 | -0.04 | -0.001 | 0.132
ENO1 isoform 2 (UniProt P06733) | 0.068 | -0.145 | 0.033 | -0.062 | -0.143
ENO1, A0A2R8YEM5 | 0.026 | -0.096 | -0.048 | -0.028 | -0.21
DYNC1I2 isoform 2 (UniProt Q13409) | -0.011 | 0.253 | -0.005 | 0.082 | 0.155
FBLL1 (UniProt A6NHQ2) | -0.017 | 0.013 | 0.037 | -0.002 | -0.062
FBRSL1, A0A3B3IRR3 | 0.002 | 0.005 | -0.021 | 0.02 | -0.028
EEF1A1, A0A087WVQ9 | -0.053 | 0.093 | -0.042 | -0.001 | 0.049
ESYT2 (UniProt H7BXI1) | 0.004 | 0.018 | -0.001 | 0.048 | 0.036
ERLIN2 (UniProt O94905) | 0.009 | -0.007 | 0.016 | -0.126 | 0.143
EMC7 (UniProt Q9NPA0) | 0.01 | 0.02 | 0.024 | 0.005 | -0.141
DVL2 (UniProt O14641) | -0.012 | -0.01 | 0.032 | 0.098 | -0.017
FARSB (UniProt Q9NSD9) | -0.014 | 0.036 | -0.004 | 0.02 | 0.052
EIF1 (UniProt P41567) | 0.146 | -0.034 | -0.031 | -0.035 | -0.114
EHD2 (UniProt Q9NZN4) | -0.074 | -0.065 | 0.003 | -0.069 | 0.087
EXOC5 (UniProt O00471) | -0.065 | -0.002 | 0.068 | -0.023 | 0.035
FAM83D (UniProt Q9H4H8) | -0.021 | 0.023 | 0.035 | -0.02 | -0.006
EIF2AK2 (UniProt P19525) | 0.01 | -0.002 | -0.027 | 0.216 | 0.03
EDARADD (UniProt Q8WWZ3) | 0.074 | -0.088 | -0.032 | -0.037 | 0.064
DUS2 (UniProt Q9NX74) | 0.037 | 0.018 | -0.018 | 0.055 | 0.116
DYRK1A (UniProt Q13627) | -0.019 | 0.003 | -0.014 | 0.019 | 0.031
FHOD1 (UniProt Q9Y613) | -0.041 | 0.006 | 0.043 | 0.029 | 0.027
FUBP3 (UniProt Q96I24) | -0.052 | 0.019 | -0.007 | -0.01 | 0.011
ESPL1 (UniProt Q14674) | 0.016 | 0.129 | 0.251 | 0.136 | 0.077
EXOC2 (UniProt Q96KP1) | -0.01 | -0.018 | -0.013 | -0.019 | 0.063
GAMT (UniProt Q14353) | -0.025 | -0.083 | -0.002 | 0.114 | 0.005
FANCI (UniProt Q9NVI1) | -0.051 | -0.009 | 0.029 | 0.015 | 0.088
GEMIN2 (UniProt O14893) | -0.009 | 0.01 | -0.023 | 0.015 | -0.043

Target | log2 fold change [1] | log2 fold change [2] | log2 fold change [3] | log2 fold change [4] | log2 fold change [5]
FAM118B (UniProt Q9BPY3) | -0.025 | -0.062 | -0.01 | -0.018 | 0.01
EP300 (UniProt Q09472) | -0.048 | -0.013 | 0.025 | 0.005 | -0.016
DUSP22 isoform 2 (UniProt Q9NRW4) | 0.05 | -0.068 | 0.038 | 0.099 | -0.028
FIBP (UniProt O43427) | -0.018 | 0 | -0.044 | -0.027 | -0.002
ENGASE (UniProt Q8NFI3) | 0.042 | 0.017 | 0.038 | 0.017 | -0.023
ERAL1 (UniProt O75616) | -0.048 | 0.033 | 0.007 | 0.009 | 0.075
ERCC4 (UniProt Q92889) | -0.038 | 0.036 | 0.043 | -0.008 | -0.305 (active)
GABPB1 isoform 3 (UniProt Q06547) | 0.039 | 0.052 | -0.017 | -0.024 | -0.025
EEF1AKMT4 (UniProt P0DPD7) | -0.061 | 0.027 | -0.036 | 0.017 | -0.063
EIF2D (UniProt P41214) | -0.007 | -0.012 | 0.044 | 0.003 | 0.049
ECI2 (UniProt O75521) | 0.019 | -0.005 | 0.014 | -0.009 | -0.045
DUS3L (UniProt Q96G46) | 0.084 | -0.001 | 0.005 | -0.001 | 0.098
EPB41, A0A2R8Y783 | -0.056 | -0.031 | 0.142 | -0.131 | 0.033
EXTL2 (UniProt Q9UBQ6) | 0.208 | 0.235 | -0.059 | -0.185 | 0.028
FADS1, A0A0A0MR51 | 0.071 | -0.019 | -0.027 | -0.035 | 0.013
FLT4 (UniProt P35916) | 0.006 | -0.04 | -0.031 | 0.098 | -0.408
FREM2 (UniProt Q5SZK8) | 0 | 0.074 | 0.003 | -0.133 | -0.212
FBXO9 (UniProt Q9UK97) | -0.07 | -0.112 | -0.002 | 0.089 | 0.095
FYB1 isoform 3 (UniProt O15117) | 0.011 | 0.039 | 0.095 | 0.008 | 0.051
EIF2AK1 (UniProt Q9BQI3) | 0.006 | -0.035 | -0.007 | -0.022 | -0.041
FMNL1 isoform 3 (UniProt O95466) | 0.104 | -0.01 | 0.057 | 0.027 | 0.082
EPB41, A0A2R8Y6D0 | -0.052 | 0.028 | -0.071 | 0.048 | 0.11
FKBP8 isoform 2 (UniProt Q14318) | -0.061 | 0.012 | -0.023 | -0.084 | 0.043
FAM98A (UniProt Q8NCA5) | 0.017 | 0.002 | -0.048 | 0.016 | 0.02
DSN1 (UniProt Q9H410) | -0.012 | 0.053 | 0.019 | -0.013 | 0.02
EDC3 (UniProt Q96F86) | 0.036 | 0 | 0.028 | 0.031 | 0.008
